Test results as given in PubChem BioAssay AID743126 (The Scripps Research Institute Molecular Screening Center, 2013).
In all, about 370,000 compounds went through this assay and about 2,100 (0.57%) were called active.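 The calls were made as follows: active = inhibition above mean plus 3 SD of compounds lying within the high and low control bounds (cut at about 19% in these data); inactive = the rest.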 Only a selection was taken, and actives are over-represented in it overall.

target: Group 3 secretory phospholipase A2 (Homo sapiens) (UniProt Q9NZ20); experiment: human group III sPLA2 inhibitors, primary screen, biochemical, QFRET, BODIPY PC-A2 liposome substrate (AID 743126); conditions: QFRET BODIPY PC-A2 liposome hydrolysis, fluorescence; at 12.2 µM; stronger effect = higher value;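 also: 0% = median of test compound wells and 100% = no enzyme DMSO wells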
Sequence (Q9NZ20 whole entry, looked up): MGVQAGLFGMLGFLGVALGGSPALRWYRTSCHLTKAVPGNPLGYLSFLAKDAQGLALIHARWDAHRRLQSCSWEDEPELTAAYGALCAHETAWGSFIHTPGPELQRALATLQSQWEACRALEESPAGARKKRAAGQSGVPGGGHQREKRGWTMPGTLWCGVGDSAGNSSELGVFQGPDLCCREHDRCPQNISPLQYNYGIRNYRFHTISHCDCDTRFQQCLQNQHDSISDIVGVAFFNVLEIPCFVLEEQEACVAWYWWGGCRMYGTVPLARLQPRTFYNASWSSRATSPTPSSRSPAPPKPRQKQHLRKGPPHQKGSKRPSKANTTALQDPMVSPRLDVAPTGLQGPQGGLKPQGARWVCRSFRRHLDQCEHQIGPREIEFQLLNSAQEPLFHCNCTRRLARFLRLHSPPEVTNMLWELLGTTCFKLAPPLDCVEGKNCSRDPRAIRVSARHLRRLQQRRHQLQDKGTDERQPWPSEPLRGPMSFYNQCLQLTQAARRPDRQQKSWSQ

Structure (SMILES) | inhibition
COc1cc(NS(=O)(=O)c2ccc3ccccc3c2)c2ncccc2c1 | 23.8% (active)
Cc1ccc(C(=O)CSc2nc3ccccc3c(=O)n2N)o1 | -0.69% (inactive)
O=C(OC12CC3CC(CC(C3)C1)C2)c1ccc(NCc2cc(O)ccc2O)cc1 | 42.5% (active)
CC(C)(C)NC(=O)C(c1cccnc1)N(C(=O)c1cnco1)c1ccc(C(C)(C)C)cc1 (centres undefined) | -5.08% (inactive)
CN1[C@H](Cc2ccccc2)COc2cccc(N3CCSCC3)c2S1(=O)=O | -2.69% (inactive)
CCOC(=O)NC(=O)C(=CNc1cccc(OC)c1)C(=O)NC(=O)OCC | 5.9% (inactive)
C/C(=N/NC(=O)c1cc(Cl)ccc1O)C12CC3CC(CC(C3)C1)C2 | 22.8% (active)
Cc1ccc2[nH]c(C(=O)O)c(NC(=O)c3ccccc3[N+](=O)[O-])c2c1 | -10.3% (inactive)
CC(Oc1ccc(Cl)cc1)C(=O)Nc1ncccn1 (centres undefined) | 1.61% (inactive)
C#CCCCc1nc2ccccc2c(=O)n1N | 21.1% (active)
CN(CC(=O)Nc1ccc(N2CCOCC2)cc1)CC(=O)Nc1ccccc1[N+](=O)[O-] | 20.6% (active)
CCOc1ccc(Br)cc1S(=O)(=O)Nc1cccc(S(=O)(=O)N(CC)CC)c1 | -8.7% (inactive)
CCOC(=O)C1(Cc2cccc(OC)c2)CCCN(S(=O)(=O)c2cccnc2)C1 (centres undefined) | 1.51% (inactive)
COC(=O)[C@]12C[C@H](CC(=O)NCC34CC5CC(CC(C5)C3)C4)C(=O)N(Cc3ccc(Cl)cc3Cl)C1=C[C@H](COCc1ccccc1)O[C@@H]2C | -6.39% (inactive)
CC(=O)c1cc(C#N)c(N2CC(C)OC(C)C2)nc1C (centres undefined) | 10.2% (inactive)
C[C@@H]1COc2cccc(N3CCCC3)c2S(=O)(=O)N1C | 2.99% (inactive)
O=C(NNC(=O)C1CCN(c2ncccn2)CC1)c1ccccc1 | -1.66% (inactive)
CCn1c(-c2ccncc2)n[nH]c1=S | 3.35% (inactive)
O=C(NNC(=S)NCCCN1CCOCC1)c1ccncc1 | -1.42% (inactive)
Cc1cc(=O)n(C)c(=O)n1CCCNc1ccccc1 | -0.01% (inactive)
CCC(=O)c1c(CC)c2n3c1=CC[C@H]3CC(Br)C=2 (some centres undefined) | 1.91% (inactive)
CC(C)c1cc(C(=O)N/N=C/c2ccoc2)c(O)c(C(C)C)c1 | 22.1% (active)
COc1ccc(NC(=O)C2C3C=CC(C3)C2C(=O)NCc2ccccn2)c(OC)c1 (centres undefined) | 20.6% (active)
CCCCCCN1CCS(=O)(=O)N(Cc2ccc(C(F)(F)F)cc2)C(C(=O)OC)C1 (centres undefined) | 5.31% (inactive)
NC(Cc1ccc(F)cc1)c1csc(Nc2nncc3ccccc23)n1 (centres undefined) | 9.76% (inactive)
O=C(NCc1ccc(Cl)cc1)C1CCCN(c2nc3ccccc3o2)C1 (centres undefined) | 0.81% (inactive)
CCCC1CCC2(CCCN2CCOC(=O)NCc2ccccc2)CC1 (centres undefined) | 0.68% (inactive)

Structure (SMILES) | inhibition
C=CCN1C(=O)[C@@H](CC(=O)NCCCOCCCC)[C@]2(C(=O)OCC)CCCCC/C=C/12 | -8.97% (inactive)
C/C(=N\NS(=O)(=O)c1cccc([N+](=O)[O-])c1)c1cc2ccccc2o1 | 3.51% (inactive)
CC(C)(C)c1ccc(CSc2nnc(-c3cccs3)o2)cc1 | -0.56% (inactive)
COc1cccc(CNC(=O)C2CCCN(c3nc4ccccc4o3)C2)c1OC (centres undefined) | 10.2% (inactive)
CCCCOC(=O)CCCc1ccc([N+](=O)[O-])cc1[N+](=O)[O-] | 1.12% (inactive)
Cc1c(NC(=S)NCc2ccc(F)cc2)cccc1[N+](=O)[O-] | 19.5% (active)
CC(C)c1ccc(NC(=S)NC2CC3C=CC2C3)cc1 (centres undefined) | 0.31% (inactive)
CCOC(=O)[C@]12CCCC3=C1N(CCC3)C(=O)[C@@H](CC(=O)NCc1cccs1)C2 | -0.88% (inactive)
CCN(C(=O)[C@@H](C1CC1)[C@@H](O)c1ccc2ccccc2c1)c1ccccc1 | 4.03% (inactive)
CCCC[C@H](C(=O)N(CC)c1ccccc1)[C@@H](O)c1ccc2ccccc2c1 | -3.7% (inactive)
CCOc1ccc(NS(=O)(=O)c2ccc(C)c(C(N)=O)c2)cc1 | 2.14% (inactive)
O=C(CSc1nc2ccccc2n1Cc1ccccc1Cl)N/N=C\c1c[nH]c2ccccc12 | -20.9% (inactive)
CCN(CC)S(=O)(=O)c1cc(C(=O)Nc2ccccn2)ccc1C | -0.99% (inactive)
CCCCOc1ccc(CSC(=N)N)cc1[N+](=O)[O-] | 34.6% (active)
CN(C)CC(=O)N[C@@H]1C[C@@H]2O[C@H](CO)CC[C@@H]2O[C@@H]1CCc1ccc(C#Cc2ccccc2)cc1 | -19.5% (inactive)
Cc1ccc(NC(=O)Nc2cc(C)nn2-c2ccccc2)cc1 | 3.2% (inactive)
COC(=O)c1ccc(NC(=S)Nc2cccc(C)n2)cc1 | 7.29% (inactive)
CCOC(=O)C1CCN(C(=O)C(C)(C)NC(=O)Nc2ccccc2Cl)CC1 | 0.81% (inactive)
Cc1ccc(NC(=O)Cc2cccc(F)c2)c(S(=O)(=O)N2CCOCC2)c1 | -2.31% (inactive)
Cc1cccc(NC(=S)NCCc2ccc(F)cc2)c1C | 8.1% (inactive)
COC(=O)[C@]12C[C@H](CC(=O)N3CCN(C(=O)C4CC4)CC3)C(=O)N(CCC3=CCCCC3)C1=C[C@H](C(C)C)O[C@@H]2C1CC1 | 4.41% (inactive)
COc1ccc(C(=O)OCCN2CCN(C3CN(Cc4cn(Cc5ccccc5F)nn4)S(=O)(=O)C3)CC2)cc1OC (centres undefined) | -1.33% (inactive)
Cc1cc(=O)[nH]c(SCC(=O)Nc2ccc(F)cc2F)n1 | -0.22% (inactive)
CC(=O)O[C@@]1(C(C)=O)CCC2[C@H]3C=C(C)C4=CC(=O)CC[C@@]4(C)C3CC[C@]21C (some centres undefined) | 14% (inactive)
O=S1(=O)c2ccc(N3CCN(Cc4ccccc4F)CC3)cc2Oc2ccccc2CN1Cc1cn(Cc2ccc(Cl)cc2)nn1 | -0.32% (inactive)
C[C@@H]1ON(C)[C@H]2C[C@H]3c4[nH]c5cccc(-c6ccc7c(c6)OCO7)c5c4CCN3C[C@@H]12 | -5.9% (inactive)
O=C(COC(=O)c1ccccn1)NNC(=O)c1ccc(Br)cc1 | -1.11% (inactive)
